In the supplement of paper PMC10849652:
About 8,800 targets were measured; listed, in parts, are those with a hit and a random draw of the rest. About 0.5% of all pairs of compound and target were hits.

Columns and labels:
Assay in all cases: log2 fold change, soluble protein after heating vs DMSO (PISA); higher = thermal stabilisation; K562 lysate, 10 uM; active = over 0.2 and 3.5 SD of the protein, either way, in both replicates (recomputed)
[1] = compound: C#Cc1cccc(Nc2ncnc3cc(OCCOC)c(OCCOC)cc23)c1 [erlotinib]
Procedure, shortened: (§1)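 The values are log-two fold changes in thermal stability compared with solvent controls and come from duplicates. They were obtained by TMTpro 16plex LC-MS/MS, with channel sums equalised, on the supernatant after 21,000xg for 90 min. That supernatant came from crude K562 extract at 1 mg/mL protein treated with 10 μM compound for 30 min, heated for 3 min across 48°C-58°C, pooled and brought to 0.5% NP-40 at 4°C.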

[2] = compound: C/C(=N\NC(=O)C1=CC(=CC=C1)S(=O)(=O)N2CCOCC2)/C3=C(C=CC(=C3)Cl)O
Procedure, shortened: as §1

[3] = compound: C1=CC(=CC=C1C2=NC3=C(N2)C=C(C=C3)C(=O)N)OC4=CC=C(C=C4)Cl
Procedure, shortened: as §1

[4] = compound: C1=CC2=C(C=CC(=C2)/C=C\3/C(=O)NC(=NCC4=CC=CS4)S3)N=C1
Procedure, shortened: as §1

[5] = compound: C1=CC2=NC=CN=C2C=C1/C=C/3\C(=O)NC(=O)S3
Procedure, shortened: as §1

[6] = compound: C1=CC=C(C=C1)C2=NC(=C(N2)C3=CC=NC=C3)C4=CC(=C(C=C4)Cl)O
Procedure, shortened: as §1

[7] = compound: C1=CC=C2C(=C1)C3=NNC4=CC=CC(=C43)C2=O
Procedure, shortened: as §1

[8] = compound: C1CCN(C1)C(=O)NC2=CC=CC(=C2)NC3=NC=C(C(=N3)NCCC4=CN=CN4)Br
Procedure, shortened: as §1

[9] = compound: C1CN(CCC1(CC2=CC=C(C=C2)Cl)N)C3=NC=NC4=C3C=CN4
Procedure, shortened: as §1

[10] = compound: C1COCCN1CCN2C3=CC=CC=C3N=C2NC(=O)C4=CC(=CC=C4)[N+](=O)[O-] [IRAK-1-4 Inhibitor I]
Procedure, shortened: as §1

Measured: log2 fold change

ANXA11 (UniProt P50995)
Sequence of UniProt P50995 (P50995 whole entry, looked up): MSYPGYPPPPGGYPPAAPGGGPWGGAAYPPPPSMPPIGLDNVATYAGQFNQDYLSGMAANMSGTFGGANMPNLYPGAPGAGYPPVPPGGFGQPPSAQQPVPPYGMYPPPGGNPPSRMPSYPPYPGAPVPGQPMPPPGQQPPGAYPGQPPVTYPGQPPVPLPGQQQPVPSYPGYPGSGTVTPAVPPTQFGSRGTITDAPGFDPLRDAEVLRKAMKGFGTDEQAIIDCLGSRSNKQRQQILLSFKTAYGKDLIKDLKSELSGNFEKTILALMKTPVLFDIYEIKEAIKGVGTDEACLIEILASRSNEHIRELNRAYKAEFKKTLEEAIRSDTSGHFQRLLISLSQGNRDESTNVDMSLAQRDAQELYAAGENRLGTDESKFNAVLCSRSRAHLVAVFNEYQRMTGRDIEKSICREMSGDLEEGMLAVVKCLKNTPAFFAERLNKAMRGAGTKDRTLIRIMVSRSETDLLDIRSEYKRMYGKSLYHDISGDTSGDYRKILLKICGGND
inactive: [1] 0.015 | [2] 0.031 | [3] 0.025 | [4] -0.022 | [5] 0.017 | [6] -0.079 | [7] -0.016 | [8] 0.011 | [9] 0.033 | [10] 0.006

ALDH18A1 isoform 2 (UniProt P54886)
inactive: [2] -0.298 | [4] -0.142 | [6] 0.092 | [7] -0.05 | [10] 0.046

ARL13B (UniProt Q3SXY8)
Sequence of UniProt Q3SXY8 (Q3SXY8 whole entry, looked up): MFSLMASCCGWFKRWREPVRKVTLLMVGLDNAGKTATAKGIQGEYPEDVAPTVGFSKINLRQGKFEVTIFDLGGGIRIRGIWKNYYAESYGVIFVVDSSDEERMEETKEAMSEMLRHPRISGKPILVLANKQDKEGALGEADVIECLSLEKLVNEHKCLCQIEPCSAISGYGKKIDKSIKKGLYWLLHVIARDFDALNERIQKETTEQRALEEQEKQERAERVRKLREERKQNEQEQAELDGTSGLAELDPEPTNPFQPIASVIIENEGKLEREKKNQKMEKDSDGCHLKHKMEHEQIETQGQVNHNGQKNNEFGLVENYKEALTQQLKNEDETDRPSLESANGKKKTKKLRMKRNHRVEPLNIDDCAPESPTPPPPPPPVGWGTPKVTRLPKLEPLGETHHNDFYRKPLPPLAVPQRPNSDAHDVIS
inactive: [1] 0.043 | [2] 0.06 | [3] -0.195 | [4] -0.039 | [5] 0.118 | [6] -0.033 | [7] 0.094 | [10] 0.038

ANKRD44 isoform 2 (UniProt Q8N8A2)
Sequence of UniProt Q8N8A2 (Q8N8A2 whole entry, looked up): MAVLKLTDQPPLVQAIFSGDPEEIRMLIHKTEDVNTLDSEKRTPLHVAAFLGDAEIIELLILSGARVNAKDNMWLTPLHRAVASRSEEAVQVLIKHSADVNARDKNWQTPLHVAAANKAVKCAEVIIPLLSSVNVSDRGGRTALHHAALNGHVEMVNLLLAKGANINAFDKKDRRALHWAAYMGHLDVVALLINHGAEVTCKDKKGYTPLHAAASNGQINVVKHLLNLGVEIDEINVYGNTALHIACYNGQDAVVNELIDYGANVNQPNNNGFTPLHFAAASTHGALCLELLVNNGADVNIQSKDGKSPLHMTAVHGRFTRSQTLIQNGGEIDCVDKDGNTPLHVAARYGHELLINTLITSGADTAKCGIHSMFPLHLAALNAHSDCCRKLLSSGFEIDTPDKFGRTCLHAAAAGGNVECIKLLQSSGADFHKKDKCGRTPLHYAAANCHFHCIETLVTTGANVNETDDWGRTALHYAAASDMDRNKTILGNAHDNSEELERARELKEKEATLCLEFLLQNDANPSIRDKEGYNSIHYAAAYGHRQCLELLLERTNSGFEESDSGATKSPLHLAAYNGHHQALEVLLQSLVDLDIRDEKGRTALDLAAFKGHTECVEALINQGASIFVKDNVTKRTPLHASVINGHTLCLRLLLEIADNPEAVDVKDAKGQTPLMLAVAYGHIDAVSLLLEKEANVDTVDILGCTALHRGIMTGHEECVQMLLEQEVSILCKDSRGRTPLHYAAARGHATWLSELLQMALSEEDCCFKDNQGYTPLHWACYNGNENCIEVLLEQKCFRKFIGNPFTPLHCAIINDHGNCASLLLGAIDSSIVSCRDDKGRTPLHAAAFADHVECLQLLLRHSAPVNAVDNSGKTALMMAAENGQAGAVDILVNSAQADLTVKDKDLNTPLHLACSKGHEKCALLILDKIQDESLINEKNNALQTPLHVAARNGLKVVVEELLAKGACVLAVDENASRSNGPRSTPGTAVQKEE
inactive: [1] -0.034 | [2] -0.035 | [3] 0.002 | [4] -0.083 | [5] -0.016 | [7] -0.257 | [8] -0.059 | [9] -0.032

ACAA1 (UniProt P09110)
inactive: [1] 0.03 | [2] -0.455 | [3] 0.041 | [4] 0.015 | [5] 0.03 | [6] -0.036 | [7] 0.016 | [8] 0.014 | [9] -0.024 | [10] -0.006

ADAMTS5 (UniProt Q9UNA0)
inactive: [1] 0.027 | [2] 0.004 | [3] 0.044 | [4] -0.05 | [5] -0.046 | [6] 0.049 | [7] -0.001 | [8] 0.058 | [9] 0.073 | [10] 0.123

AGPS (UniProt O00116)
inactive: [1] 0.033 | [2] -0.086 | [3] -0.014 | [4] 0.037 | [5] 0.019 | [6] -0.039 | [7] -0.082 | [8] -0.034 | [9] 0.015 | [10] 0.023

AP5B1 (UniProt Q2VPB7)
Sequence of UniProt Q2VPB7 (Q2VPB7 whole entry, looked up): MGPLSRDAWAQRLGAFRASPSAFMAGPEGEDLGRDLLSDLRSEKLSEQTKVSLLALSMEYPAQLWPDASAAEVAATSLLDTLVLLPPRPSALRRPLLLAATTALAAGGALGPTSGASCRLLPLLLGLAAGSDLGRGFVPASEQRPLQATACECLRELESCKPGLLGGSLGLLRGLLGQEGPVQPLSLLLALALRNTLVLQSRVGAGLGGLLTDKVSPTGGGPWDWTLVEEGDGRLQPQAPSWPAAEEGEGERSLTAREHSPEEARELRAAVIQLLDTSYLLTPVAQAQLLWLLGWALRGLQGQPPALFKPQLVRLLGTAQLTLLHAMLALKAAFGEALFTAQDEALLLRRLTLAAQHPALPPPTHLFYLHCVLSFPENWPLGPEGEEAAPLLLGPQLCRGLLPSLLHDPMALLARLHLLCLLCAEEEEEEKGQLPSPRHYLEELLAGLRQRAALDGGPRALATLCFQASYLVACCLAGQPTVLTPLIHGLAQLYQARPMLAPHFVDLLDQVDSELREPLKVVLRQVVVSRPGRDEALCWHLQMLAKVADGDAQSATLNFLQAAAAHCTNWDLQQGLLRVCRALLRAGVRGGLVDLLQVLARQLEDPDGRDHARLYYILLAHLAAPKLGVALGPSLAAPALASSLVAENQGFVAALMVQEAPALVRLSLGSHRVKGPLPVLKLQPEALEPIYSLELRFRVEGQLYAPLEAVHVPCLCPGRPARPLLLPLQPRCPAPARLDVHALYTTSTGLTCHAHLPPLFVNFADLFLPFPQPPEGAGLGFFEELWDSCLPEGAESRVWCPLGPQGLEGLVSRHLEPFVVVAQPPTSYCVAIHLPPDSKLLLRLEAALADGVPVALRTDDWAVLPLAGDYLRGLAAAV
inactive: [1] 0.006 | [3] -0.05 | [5] -0.069 | [6] 0.014 | [8] 0.073 | [9] 0.046 | [10] 0.03

ABI1 isoform 6 (UniProt Q8IZP0)
inactive: [8] -0.167 | [9] 0.213

ACTG1 (UniProt K7EM38)
inactive: [8] -0.162 | [9] -0.155

ARHGEF2 (UniProt V9GYF0)
inactive: [2] -0.056 | [4] -0.125 | [6] 0.012 | [7] 0.078 | [8] -0.009 | [9] -0.058 | [10] 0.062

ACLY isoform 2 (UniProt P53396)
Sequence of UniProt P53396 (P53396 whole entry, looked up): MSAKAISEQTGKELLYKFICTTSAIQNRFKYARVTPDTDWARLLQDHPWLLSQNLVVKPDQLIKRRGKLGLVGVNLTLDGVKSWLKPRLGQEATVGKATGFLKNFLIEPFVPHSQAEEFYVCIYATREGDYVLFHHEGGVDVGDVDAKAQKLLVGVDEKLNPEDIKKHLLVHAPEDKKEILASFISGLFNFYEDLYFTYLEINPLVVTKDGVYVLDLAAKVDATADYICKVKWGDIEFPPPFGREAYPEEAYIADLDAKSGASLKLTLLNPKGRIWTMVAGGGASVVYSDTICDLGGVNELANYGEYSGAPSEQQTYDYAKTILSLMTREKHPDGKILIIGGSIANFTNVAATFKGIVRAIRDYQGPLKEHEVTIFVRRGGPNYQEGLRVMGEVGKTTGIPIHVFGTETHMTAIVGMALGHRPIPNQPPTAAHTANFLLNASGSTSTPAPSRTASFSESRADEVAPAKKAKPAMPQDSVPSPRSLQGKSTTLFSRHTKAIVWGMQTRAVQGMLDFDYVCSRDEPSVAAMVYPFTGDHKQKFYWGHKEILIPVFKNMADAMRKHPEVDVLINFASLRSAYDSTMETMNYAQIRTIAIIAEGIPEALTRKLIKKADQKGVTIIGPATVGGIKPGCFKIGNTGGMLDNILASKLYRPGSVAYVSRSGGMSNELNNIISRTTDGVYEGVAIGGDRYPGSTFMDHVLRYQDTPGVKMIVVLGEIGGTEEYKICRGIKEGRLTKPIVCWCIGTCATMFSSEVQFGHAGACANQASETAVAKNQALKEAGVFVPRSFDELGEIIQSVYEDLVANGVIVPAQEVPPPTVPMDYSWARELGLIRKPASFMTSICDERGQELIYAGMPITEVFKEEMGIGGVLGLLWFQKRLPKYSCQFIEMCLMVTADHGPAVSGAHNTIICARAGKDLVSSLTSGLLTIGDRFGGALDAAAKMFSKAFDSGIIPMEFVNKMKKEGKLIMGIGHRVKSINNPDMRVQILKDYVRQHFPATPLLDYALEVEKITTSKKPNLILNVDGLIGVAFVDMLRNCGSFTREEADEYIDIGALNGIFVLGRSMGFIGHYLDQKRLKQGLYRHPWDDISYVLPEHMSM
inactive: [2] -0.122 | [4] 0.002 | [5] -0.018 | [6] 0.012 | [7] -0.034 | [8] -0.027 | [9] -0.029 | [10] -0.053

ADK, A0A5F9ZH76
inactive: [5] 0

ALKBH1 (UniProt Q13686)
Sequence of UniProt Q13686 (Q13686 whole entry, looked up): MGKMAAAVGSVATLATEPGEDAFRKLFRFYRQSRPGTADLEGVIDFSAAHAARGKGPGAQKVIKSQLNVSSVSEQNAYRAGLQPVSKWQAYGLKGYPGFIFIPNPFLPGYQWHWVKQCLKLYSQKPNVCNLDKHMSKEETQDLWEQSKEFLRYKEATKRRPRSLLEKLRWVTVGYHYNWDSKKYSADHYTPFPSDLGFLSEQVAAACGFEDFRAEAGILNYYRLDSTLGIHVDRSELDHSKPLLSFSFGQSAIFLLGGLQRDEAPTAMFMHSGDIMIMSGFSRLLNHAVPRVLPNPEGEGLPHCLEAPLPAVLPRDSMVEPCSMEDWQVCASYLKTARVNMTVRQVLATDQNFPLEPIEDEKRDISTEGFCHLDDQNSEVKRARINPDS
inactive: [1] 0.033 | [2] -0.042 | [3] -0.02 | [4] 0.052 | [6] 0.024 | [7] -0.022 | [8] 0.211 | [9] 0.041 | [10] -0.11

ABHD13 (UniProt Q7L211)
inactive: [2] 0.015 | [4] 0.021 | [5] 0.011 | [7] -0.071 | [8] 0.176 | [9] 0.04

ALKBH4 (UniProt Q9NXW9)
inactive: [1] 0.014 | [2] -0.073 | [3] 0.026 | [4] -0.011 | [5] 0.017 | [6] -0.052 | [7] -0.069 | [8] 0 | [9] 0.019 | [10] 0.003

ALDH3A1 (UniProt P30838)
Sequence of UniProt P30838 (P30838 whole entry, looked up): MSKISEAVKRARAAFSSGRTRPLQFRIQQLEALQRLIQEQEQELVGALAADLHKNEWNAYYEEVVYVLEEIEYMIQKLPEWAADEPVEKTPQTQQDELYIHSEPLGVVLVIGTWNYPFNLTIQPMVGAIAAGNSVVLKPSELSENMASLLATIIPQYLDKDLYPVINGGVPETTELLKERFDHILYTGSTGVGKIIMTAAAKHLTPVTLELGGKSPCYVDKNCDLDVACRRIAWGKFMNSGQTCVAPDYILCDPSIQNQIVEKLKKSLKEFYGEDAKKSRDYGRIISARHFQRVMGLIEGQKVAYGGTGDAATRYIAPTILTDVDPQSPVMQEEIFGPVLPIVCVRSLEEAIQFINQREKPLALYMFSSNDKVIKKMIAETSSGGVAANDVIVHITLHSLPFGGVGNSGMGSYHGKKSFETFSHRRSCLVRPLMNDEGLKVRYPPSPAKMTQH
inactive: [1] 0.147 | [3] 0.257 | [6] 0.147 | [10] 0.059

ARL8A (UniProt Q96BM9)
inactive: [1] -0.223 | [2] -0.039 | [3] 0.176 | [4] 0.157 | [5] 0.036 | [6] 0 | [7] -0.041 | [8] 0.026 | [9] 0.028 | [10] 0.091

ACVR1 (UniProt Q04771)
inactive: [5] 0.074

ALKBH7 (UniProt Q9BT30)
Sequence of UniProt Q9BT30 (Q9BT30 whole entry, looked up): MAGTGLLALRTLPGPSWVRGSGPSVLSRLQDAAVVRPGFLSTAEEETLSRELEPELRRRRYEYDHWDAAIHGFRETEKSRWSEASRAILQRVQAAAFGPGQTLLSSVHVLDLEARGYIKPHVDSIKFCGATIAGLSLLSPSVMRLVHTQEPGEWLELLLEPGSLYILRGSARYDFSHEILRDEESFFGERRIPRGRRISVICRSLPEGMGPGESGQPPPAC
inactive: [1] -0.169 | [3] -0.02 | [6] 0 | [8] -0.033 | [9] 0.027 | [10] -0.04

ANXA2 (UniProt H0YL33)
inactive: [1] -0.153 | [3] 0.088 | [5] -0.108 | [6] -0.027 | [10] -0.031

ANKRD30A (UniProt Q9BXX3)
inactive: [5] 0.035 | [6] -0.06 | [8] 0.415 | [9] 0.144 | [10] -0.176
